IL2 activator – qHTS of IL-2 Activators | activation, % (series mostly up to about 46 µM) | 0.065% of 360,000 active | IL-2 activation reporter assay, cell-based qHTS; stimulated with anti-CD3/CD4/CD28 beads; in transgenic mouse T cells; in the data active = activation above about 50%; inconclusive = mostly about 30% to 49%; also: 0% is about no effect
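Unstimulated transgenic mouse T cells, 750 per well, received compound and, after 60 minutes, anti-CD3/anti-CD4 bead plus anti-CD28 stimulation. EGFP and DsRed were quantified after 18 hours.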
PKM2 act – qHTS Assay for Activators of Human Muscle isoform 2 Pyruvate Kinase. 0.34% of 260,000 active. purified PKM2, Kinase-Glo ATP luminescence, activation; response scale: 0% is enzyme alone, no compound. AID 1631, 2009. Potency, µM (titrated, usually from 57.5 µM), inactives show at the top dose activation, usual class: activators; also: potency is read from the fitted curve at half-maximal effect; % is scaled to controls: 0 for no effect and ±100 for the full control effect; nearly all actives have a fitted effect of over 55% in size
Target sequence (P14618 whole entry, looked up, canonical isoform): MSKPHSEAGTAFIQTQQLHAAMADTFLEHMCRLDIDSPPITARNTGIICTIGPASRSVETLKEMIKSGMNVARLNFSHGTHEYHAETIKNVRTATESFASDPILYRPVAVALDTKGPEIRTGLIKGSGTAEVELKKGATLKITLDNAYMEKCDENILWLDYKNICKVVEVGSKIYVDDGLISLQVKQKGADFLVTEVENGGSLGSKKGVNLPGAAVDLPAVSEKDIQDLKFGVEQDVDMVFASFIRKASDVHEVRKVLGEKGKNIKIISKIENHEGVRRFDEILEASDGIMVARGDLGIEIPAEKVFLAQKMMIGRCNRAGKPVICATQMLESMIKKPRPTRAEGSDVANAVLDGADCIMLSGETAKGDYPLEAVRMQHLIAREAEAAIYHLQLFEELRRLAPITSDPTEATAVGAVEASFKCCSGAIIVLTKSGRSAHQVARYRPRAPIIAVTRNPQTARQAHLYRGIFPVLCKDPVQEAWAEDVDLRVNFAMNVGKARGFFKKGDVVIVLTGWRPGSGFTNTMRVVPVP
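Kinase-Glo luminescence reports ATP generated from ADP (0.1 mM) and PEP (0.5 mM) by purified hPK-M2 after 1 h at room temperature, pH 7.2 imidazole buffer; intermediate enzyme activity allows detecting inhibitors and activators.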
EPAC1 antagonist – qHTS for Antagonist of cAMP-regulated guanine nucleotide exchange factor 3 (EPAC1): primary screen; Rap guanine nucleotide exchange factor 3 (Homo sapiens), O95398; EPAC1 GEF assay, Rap1b-BODIPY-GDP exchange fluorescence; Potency, µM (titrated, usually from 115 µM), for the others: at the highest dose activity change, negative = inhibition, most hits filed as inhibitors; 0.14% of 360,000 active;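 also: potency is read from the fitted curve at half-maximal effect; plate controls were vehicle for no effect and positive control for full effect; nearly all actives have a fitted effect of over 50% in size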
EPAC1 ag – qHTS for Agonist of cAMP-regulated guanine nucleotide exchange factor 3 (EPAC1): primary screen | EPAC1 agonist qHTS, biochemical assay; response scale: 100% = response to 6.5 mM cAMP | Potency, µM (series often up to 154 µM), for the others: at the highest dose activation, most hits filed as activators | 0.073% of 360,000 active; also: potency is read from the fitted curve at half-maximal effect; nearly all actives have a fitted effect of over 60% in size
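Fluorescent GDP-exchange assay: 100 nM EPAC1 with 250 nM Rap1B preloaded with BODIPY-GDP and 50 uM GDP; compounds tested as concentration series, 5 min at room temperature, then read every 5 min for 30 min (ex 480/em 540 nm); normalized to 6.5 mM cAMP.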
EPAC2 antag – qHTS for Antagonist of cAMP-regulated guanine nucleotide exchange factor 2 (EPAC2): primary screen; Rap guanine nucleotide exchange factor 4 (Homo sapiens), Q8WZA2; EPAC2 GEF exchange of Rap1B-BODIPY-GDP, fluorescence; Potency, µM (highest dose often 114 µM), without a hit: top-dose activity, negative = inhibition, most hits filed as inhibitors; 0.18% of 360,000 active; also: potency is read from the fitted curve at half-maximal effect; % is scaled to controls: 0 for no effect and ±100 for the full control effect; nearly all actives have a fitted effect of over 45% in size
EPAC2 agonist – qHTS for Agonist of cAMP-regulated guanine nucleotide exchange factor 4 (EPAC2): primary screen; Rap guanine nucleotide exchange factor 4 (Homo sapiens), Q8WZA2; EPAC2 activation, biochemical qHTS; response scale: 100% = 6.5 mM cAMP response; Potency, µM (highest dose often 154 µM), for the others: top-dose activation, most hits filed as activators; 0.079% of 360,000 active; also: potency is read from the fitted curve at half-maximal effect; nearly all actives have a fitted effect of over 50% in size
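qHTS, titration series. 100 nM EPAC2 / 250 nM Rap1B-BODIPY-GDP / 50 uM GDP; RT; ex 480/em 540 nm, 5-min reads to 30 min. Norm. to 6.5 mM cAMP = activation.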
Starred values were filed as active, the others as inactive; ? = inconclusive; nt = no result shown; [ ] = another dose, or the depositor's remark. This is a sample that favours compounds with a hit; in the whole collection about 0.64% have one here. Unless noted, calls follow the shape of the dose curve; as a rule, active = well fitted curve in the direction sought with a large enough effect; inconclusive = small, poorly fitted or top-dose-only effect, or another doubt; inactive = no such curve, though single readings can be large; an effect the other way counts as inactive or inconclusive.

SMILES | IL2 activator | PKM2 act | EPAC1 antagonist | EPAC1 ag | EPAC2 antag | EPAC2 agonist
O=[N+]([O-])c1cccc(Cl)c1NCCNS(=O)(=O)c1ccccc1 | -0.7 | 14.1µM* | 0.0% | 22.9% | 3.2% | 0.2%
CCCn1c(N)c(N(CCOC)C(=O)c2ccccc2)c(=O)[nH]c1=O | -0.3 | 0.2% | 23.1% | 6.0% | 3.1% | 5.9%
COc1ccc2c(=O)c3c(=O)n(CCc4ccccc4)c(C(C)C)nc3oc2c1 | -3.4 | -7.0% | 4.0% | -4.9% | 6.0% | -1.2%
COc1ccc(-c2csc(C(O)c3ccc(F)cc3)n2)cc1OC (configuration not stated) | -0.6 | nt | -11.6% | -1.2% | 2.6% | 8.2%
O=C1CC(Sc2nnnn2-c2ccccc2)C(=O)N1c1cccc(Cl)c1 (configuration not stated) | -0.5 | 8.8% | -2.9% | -12.3% | -3.6% | 11.3%
Cc1ccc(-n2ncc3c(N4CCCC(C)C4)ncnc32)c(C)c1 (configuration not stated) | -2.3 | 11.6% | -5.5% | -19.8% | -15.2% | 6.6%
Cc1ccc(/C=C2/NC(=O)N(Cc3ccccc3)C2=O)s1 | 159.2* | 20.4% | 10.0% | 13.0% | 10.1% | 26.3%
COC(=O)c1c(NC(=O)c2ccc(N(C)S(=O)(=O)c3ccc(C)cc3)cc2)sc2c1CCCC2 | -3.2 | -1.6% | 9.7% | 0.7% | 0.4% | 4.2%
COc1cccc(OCc2cc(C3Nc4ccccc4C(=O)N3Cc3ccco3)ccc2OC)c1 (configuration not stated) | 1.0 | 7.94µM* | -1.3% | 11.1% | -1.2% | -0.1%
Cc1ccc(S(=O)(=O)N2C(c3ccc(Cl)c(Cl)c3)CC=C(C(=O)O)C2c2ccc(Cl)cc2)cc1 (configuration not stated) | 0.3 | nt | -10.4% | 12.5% | 63.1µM* | -7.0%
Cc1cnc(NC(=O)C2CC=CCC2)s1 (configuration not stated) | -0.8 | -4.5% | 6.8% | 10.9% | 8.6% | 14.5%
C=Cc1ccc(Cn2nc(-c3ccccc3)ccc2=O)cc1 | 4.5 | nt | -6.8% | 8.2% | 22.4µM* | 2.5%
CCc1ccc([C@@H]2CC=C(C(=O)O)[C@H](c3ccc(C(C)(C)C)cc3)N2S(=O)(=O)c2ccc(C)cc2)cc1 | 0.3 | nt | 44.7µM* | -32.8% | 56.2µM* | -14.9%
O=S(=O)(c1cccc(Br)c1)N1CCN(S(=O)(=O)c2ccc3c(c2)OCCO3)CC1 | 1.1 | nt | 7.8% | -9.8% | 2.5% | 2.8%
COc1ccccc1NC(=O)CCCCCN1C(=O)c2cccc([N+](=O)[O-])c2C1=O | 0.9 | -9.3% | -4.4% | 0.4% | -2.9% | 13.3%
CCOc1ccc2nc(N3C(=O)C(O)=C(C(=O)c4ccco4)C3c3ccco3)sc2c1 (configuration not stated) | 0.6 | nt | 3.4% | 10.7% | -11.0% | -11.9%
CN1CCCC(C)(C(=O)Nc2ccc3scnc3c2)C1 (configuration not stated) | -0.3 | nt | 2.7% | -3.4% | 12.7% | 1.2%
O=C(O)C(c1ccccc1)N1C(=O)/C(=C\c2ccc(-c3ccc(Br)cc3)o2)SC1=S (configuration not stated) | 2.5 | nt | -6.1% | 6.5% | 85.7% | -21.2%
Cc1ccc(-n2ncc3c(N4CCCC4)ncnc32)c(C)c1 | -0.2 | 25.1µM* | 14.0% | -4.8% | 10.3% | 3.4%
CN(C)c1ccccc1-c1cc(NC=O)c2ncc(-c3cccc(C(F)(F)F)c3)n2c1 | 0.2 | nt | 31.6µM* | -121.2% | ? | -18.2%
N#CCCN1CCN(S(=O)(=O)c2ccc3c(c2)OCCCO3)CC1 | -0.9 | ? | -2.7% | 1.3% | -9.5%[57.1 µM] | -19.3%
O=C(Nc1ccccc1N1CCCCC1)c1cnccn1 | 1.4 | 15.3% | -4.7% | 6.4% | 17.8µM* | 11.2%
